GalR3 antagonist: human GalR3 antagonism; O60755; HEK293 GalR3-CNG cAMP membrane potential fluorescence; galR3 body fused to GalR1 C-terminus; inhibition, % at 3 µM; 360,000 compounds, 0.44% hits;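 active means inhibition above the screen-wide average plus 3 SD, cut at about 13% in these data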;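 further: forskolin and galanin both at EC90 stimulate the cells; cAMP rise reported by CNG channel membrane potential dye signal; 0% = forskolin plus galanin with DMSO and 100% = forskolin alone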
Target sequence (O60755 1-299 limits assumed): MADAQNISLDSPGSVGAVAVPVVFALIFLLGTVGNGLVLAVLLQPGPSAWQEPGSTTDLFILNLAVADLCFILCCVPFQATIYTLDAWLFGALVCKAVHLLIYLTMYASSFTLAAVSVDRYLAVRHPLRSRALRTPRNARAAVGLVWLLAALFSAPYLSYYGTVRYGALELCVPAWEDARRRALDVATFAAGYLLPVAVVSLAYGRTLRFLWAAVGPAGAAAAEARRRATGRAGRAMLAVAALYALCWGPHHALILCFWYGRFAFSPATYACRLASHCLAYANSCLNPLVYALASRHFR
COUP-TFII inh: NR2F2 (human) inhibition, primary screen; AID 686940; inhibition, % at 8.6 µM; HEK293T NGFI-A luciferase reporter, luminescence; 370,000 compounds, 0.7% hits;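 active means inhibition above a per-plate cutoff, mean inhibition of test wells between control levels plus 3 SD, cut at about 38% in these data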;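 further: cells cotransfected with COUP-TFII expression vector driving the NGFI-A reporter; 0% = median of COUP-TF2 test wells and 100% = reporter-only cells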
FXN GAA850 act: frataxin GAA850 promoter activation; HEK293 lucGAA850 FXN promoter luciferase reporter, 24 h; percent of 10 µM SAHA response; activation, % at 6 µM; 360,000 compounds, 0.56% hits;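 active means activation above the average of all compounds screened plus 3 SD, cutoff fixed separately per campaign, cut at about 7.5% in these data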;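 further: 0% = DMSO wells and 100% = 10 µM SAHA wells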
H9c2 protect: myocardial damage modulation in H9c2 cells. H9c2 cardiomyocytes, H2O2 injury protection, ATPLite, 2 h. protection from H2O2 cell death, % at 20 µM. 360,000 compounds, 0.63% hits. AID 588492;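 active means compounds giving at least 50% protection of heart cells from peroxide-induced death in the single-dose screen, raw or plate-pattern-corrected value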;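 further: 0% = DMSO wells with peroxide and 100% = DMSO wells without peroxide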
SMARCA2 activ: activators of SMARCA2 function | MG213 cells, MMTV-luciferase reporter, dexamethasone, overnight | activation, % at 9.1 µM | 370,000 compounds, 1% hits; in the data active means activation above about 7.8%;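 further: 0% = vehicle wells and 100% = reference activator wells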
Gli-Sufu block: Gli-Sufu pathway antagonism | AID 588413 | Sufu-KO-LIGHT fibroblasts, Gli luciferase reporter luminescence | 340,000 compounds, 0.74% hits | inhibition, % at 5 µM;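 active means inhibition above about 55%, limit read from the data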;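 further: 0% = DMSO-treated cells and 100% = wells with medium but no cells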
GAA30 counter: activates GAA30 frataxin promoter, counter-screen for GAA850 activators; shares compounds with FXN GAA850 act; HEK293 lucGAA30 FXN promoter luciferase, 24 h; DMSO = 0%, 5 µM ipriflavone = 100%; activation, % at 6 µM; 1,900 compounds, 66% hits;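 active means mean activation above the mean of solvent-only control wells plus 3 SD, cut at about 22% in these data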;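 further: counterscreen of GAA850 promoter hits where activity marks nonselective or luminescence artifacts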
FXN GAA850 conf: confirmation of GAA850 frataxin (FXN) promoter activators. shares compounds with FXN GAA850 act. HEK293 lucGAA850 FXN promoter luciferase reporter, 24 h; 100% = activation by SAHA. activation, % at 6 µM. 1,900 compounds, 86% hits;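 active means mean activation above a set limit taken from the primary screen, cut at about 8% in these data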;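 further: 0% = DMSO wells and 100% = 10 µM SAHA wells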
An asterisk follows results filed as active; . = no result given. The list is not random: actives were taken first. Their share in the collection is about 3.4%.

SMILES | GalR3 antagonist | COUP-TFII inh | FXN GAA850 act | H9c2 protect | SMARCA2 activ | Gli-Sufu block | GAA30 counter | FXN GAA850 conf
COc1cccc(-n2c(SCc3cc(=O)oc4cc(O)c(O)cc34)nc3ccccc3c2=O)c1 | -2 | -9 | -1 | 42 | -1 | 16 | . | .
Cc1ccc(Nc2c(F)cccc2Cl)c(CC(=O)O)c1 | . | 9 | . | . | 5 | . | . | .
COc1ccccc1N1CCN(c2cc(=O)n(-c3ccc(Br)cc3)c(=O)[nH]2)CC1 | -1 | 7 | 11* | 8 | -3 | 5 | 19 | 12*
CC(O)C(O)C(O)C(O)/C=N/NC(=O)c1ccccc1 (stereo not drawn) | -6 | -36 | 7.7* | 1 | 1 | 0 | 23* | 7
COC(=O)c1c(NC(=O)CN2CCC3(O)CCCCC3C2c2ccc(OC)cc2OC)sc(C)c1C (stereo not drawn) | 0 | 4 | 10* | 2 | -5 | -2 | 26* | 5
CC(C)CNc1cccc2c1S(=O)(=O)N(Cc1cn(Cc3ccc(F)cc3)nn1)Cc1ccccc1O2 | . | 4 | . | . | -5 | . | . | .
C[C@@H](CO)N(CCc1cn(Cc2ccccc2)nn1)S(=O)(=O)c1ccccc1Br | . | -11 | . | . | -2 | . | . | .
Nc1nc(N)nc(-c2cc(F)ccc2O)n1 | -10 | 13 | 12* | 0 | 7.9* | -8 | 67* | 42*
COc1ccc(CNC(=O)C(c2ccncc2)N(C(=O)Cc2cccs2)c2ccccc2)cc1 (stereo not drawn) | 6 | 1 | 0 | 18 | -1 | 1 | . | .
O=C(c1ccccc1)n1c2ccccc2c(=O)n1-c1ccccc1CCl | . | . | . | 1 | . | . | . | .
COC(=O)N1[C@H](C)C=C[C@]1(Cc1ccccc1)C(=O)NCCCNc1ncc(C(F)(F)F)cc1Cl | -3 | -6 | 7.8* | -3 | 0 | 5 | 23* | 11*
CC1(C)C(c2ccco2)=[N+]([O-])C2(CCCCC2=O)N1O (stereo not drawn) | -5 | 10 | -1 | 15 | -3 | 1 | . | .
CCCCCCOc1ccc(/C(C)=N/NC2=NCCN2)cc1[N+](=O)[O-] | 7 | -15 | 7.8* | -15 | 5 | 16 | 28* | 17*
O=C(Nc1cccc(C(F)(F)F)c1)c1csc(-c2ccncc2)n1 | -1 | -14 | 3 | 4 | 0 | 14 | . | .
CC1CCC(NC(=O)CCn2ccc3cc(S(=O)(=O)N4CCCC4)ccc32)CC1 (stereo not drawn) | 1 | 20 | 8.4* | -1 | 0 | 20 | 9 | 8.9*
Cc1ccc(NC(=O)CSCC(=O)Nc2cc(C(F)(F)F)ccc2N2CCOCC2)cc1 | . | . | 11* | 0 | . | 3 | 25* | 11*
Brc1ccc(Nc2nc(-c3cccnc3)cs2)cc1 | -4 | -34 | 7 | -13 | 4 | -52 | . | .
CCC[C@H]1[C@@H](OC(=O)NCc2ccccc2Cl)CC[C@@]23CCCN2C(=O)CCC[C@@H]13 | . | 24 | . | . | . | . | . | .
CCCSc1nnc(-c2ccccc2N)c(=O)[nH]1 | 2 | -21 | 11* | -5 | 0 | -11 | 90* | 28*
CCc1cccc2c(C(=O)CCl)c[nH]c12 | -1 | 5 | 8.2* | -4 | 0 | -6 | 31* | 21*
COc1ccc(CN2C[C@]3(C=C4CCCCC4n4c(=O)n(-c5ccccc5)c(=O)n43)N(C(=O)OCc3ccccc3)C2=NC(=O)c2ccccc2)c(OC)c1 (stereo partly drawn) | . | -3 | . | . | -4 | . | . | .
CC(=O)Nc1nc2ncccn2c1-c1ccc(F)c(F)c1 | . | 9 | . | . | 0 | . | . | .
COc1ccc(N=c2oc3cc(O)ccc3cc2C(=O)NCC2CCCO2)c(OC)c1 (stereo not drawn) | -8 | -10 | 9.7* | 12 | 0 | 8 | 5 | 18*
CCCCNC(=O)CCC(=O)Nc1ccc2nc(N3CCOCC3)cc(C)c2c1 | 0 | -40 | 2 | 7 | 3 | -22 | . | .
CCOC(=O)Cc1csc(NC(=O)NC2(C(F)(F)F)Oc3ccc(Cl)cc3O2)n1 (stereo not drawn) | -1 | -26 | 8.5* | 62* | -1 | 23 | 44* | 17*

High-throughput results from PubChem.
